High-throughput results from PubChem BioAssay.
CYP2C19 inhib: blockers of cytochrome P450 2C19 activity – biochemical, luminescence, ADME assay, primary screen; P33261; CYP2C19 Supersomes, luciferin-H EGE luminescence, 30 min; inhibition, % at 5 µM; 96,000 compounds, 21% hits;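 active = CYP2C19 inhibition above a set limit at 5 µM in the primary screen, cut at about 50% in these data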;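 also: plate controls were negative control wells for no effect and 2.5 mM tranylcypromine positive control for full effect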
CYP2C9 inh: blockers of cytochrome P450 2C9 activity – biochemical, luminescence, ADME assay, primary screen. inhibition, % at 5 µM. P11712. CYP2C9 Supersomes, luciferin-H conversion. 96,000 compounds, 20% hits. AID 777, 2007;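 active = blocking of liver enzyme CYP2C9 beyond about 50% at 5 µM, limit read from the data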
Target sequence (P11712 whole entry, looked up): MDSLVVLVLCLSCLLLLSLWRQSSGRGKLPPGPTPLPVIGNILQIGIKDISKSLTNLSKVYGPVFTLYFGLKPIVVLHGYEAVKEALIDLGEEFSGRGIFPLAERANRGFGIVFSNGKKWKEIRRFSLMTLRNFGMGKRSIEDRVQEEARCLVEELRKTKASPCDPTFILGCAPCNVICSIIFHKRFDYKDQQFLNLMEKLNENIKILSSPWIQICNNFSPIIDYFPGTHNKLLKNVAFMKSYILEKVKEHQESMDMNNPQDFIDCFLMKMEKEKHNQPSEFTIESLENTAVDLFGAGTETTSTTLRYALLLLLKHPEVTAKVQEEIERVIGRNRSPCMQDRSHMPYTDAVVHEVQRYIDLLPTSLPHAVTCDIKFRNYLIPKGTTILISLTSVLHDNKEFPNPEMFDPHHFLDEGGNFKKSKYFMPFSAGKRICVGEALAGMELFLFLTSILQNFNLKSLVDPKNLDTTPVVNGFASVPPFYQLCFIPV
CYP2C19 activ: human CYP2C19 activators, primary screen, biochemical, luminescence; Cytochrome P450 2C19 (Homo sapiens), P33261; recombinant CYP2C19, luciferin-H EGE luminescence; stronger effect = higher value; 0 = fully inhibited enzyme, 1 = untreated enzyme; activation factor at 5 µM; 96,000 tested, under 10 active;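 active = activation factor of at least 2 at 5 µM in the primary screen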;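 also: 0 = wells with 2.5 mM tranylcypromine and 1 = vehicle-only wells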
CYP2C9 activ: human CYP2C9 activators, primary screen, biochemical, luminescence; Cytochrome P450 2C9 (Homo sapiens), P11712; recombinant CYP2C9, luciferin-H conversion; stronger effect = higher value; factor 1 = untreated enzyme, 0 = blocked; activation factor at 5 µM; 96,000 compounds, 1.4% hits; AID 1024, 2008;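 active = activation factor of 2 or more for CYP2C9 at a 5 µM dose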;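 also: 0 = sulfaphenazole-blocked wells and 1 = vehicle-only wells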
Starred values were filed as active, the others as inactive. Rows were chosen to be rich in hits. Some 31% of all compounds tested hit in one or more screens of this group.

SMILES	CYP2C19 inhib	CYP2C9 inh	CYP2C19 activ	CYP2C9 activ
Cc1nn(Cc2ccc(Cl)cc2Cl)c(C)c1NC(=O)c1nc2n(n1)C(C(F)F)CC(C)N2 (stereo not given)	3	-25	1	1.2
CC1(C)CC(=O)c2sc(NC(=O)c3ccc4ncsc4c3)nc2C1	-14	17	1.1	0.8
Cc1nc(NC(=O)COc2ccccc2)sc1C(=O)Nc1ccccc1	33	47	0.7	0.5
COc1ccc(C2=Nc3ccccc3OC2)cc1	70*	58*	0.3	0.4
COc1ccc(-c2oc3ncn(CCN4CCOCC4)c(=N)c3c2-c2ccc(OC)cc2)cc1	63*	13	0.4	0.9
Cc1cc(C)c(S(=O)(=O)O)c(C)n1	10	7	0.9	0.9
Cc1nc(SCC(=O)NCc2ccco2)[nH]c(=O)c1C	-17	-8	1.2	1.1
O=C(CCn1cccc1)NCc1ccc(Cl)cc1	64*	-4	0.4	1
Cc1ccc(Oc2ccc(NC(=O)Cn3ccsc3=N)cc2)cc1	-35	-14	1.3	1.1
Cn1ncc(C#N)c1NC(=O)c1nn2cccnc2c1Cl	-11	4	1.1	1
CCOc1ccc(NC(=O)CCn2cccc2)cc1	27	12	0.7	0.9
COc1ccc(Cc2nnc(SCC(=O)NCC3CCCO3)o2)cc1 (stereo not given)	-5	-6	1	1.1
C=CCON1C(=O)c2ccccc2C1=O	1	0	1	1
O=C(CC(=O)N/N=C\c1c(Cl)cccc1Cl)NCc1ccccc1	86*	41	0.1	0.6
O=[N+]([O-])c1ccc(N/N=C/c2c[nH]c3ccccc23)cc1	14	58*	0.9	0.4
COc1cc(C)ccc1OCCOc1ccccc1Cl	70*	28	0.3	0.7
COc1ccccc1S(=O)Cc1ccc(C(=O)NC2CCCC2)o1 (stereo not given)	13	55*	0.9	0.5
O=C(Nc1cccc2c1CCCC2)c1ccc(Br)o1	16	-6	0.8	1.1
O=C(CSC1=NCCN1)C1COc2ccccc2O1 (stereo not given)	61*	67*	0.4	0.3
COC(=O)c1cccc(NC(=O)Cn2nnc3ccccc32)c1	64*	96*	0.4	0
COc1ccc(-c2noc(C3CCCN(C(=O)CCc4ccccc4)C3)n2)cc1 (stereo not given)	44	70*	0.6	0.3
CC1(C)CC(=O)c2c(nc(SCC(=O)Nc3nsc(-c4ccccc4)n3)c(C#N)c2-c2ccccc2)C1	54*	85*	0.5	0.2
Cc1ccccc1OCCNc1ccc(C(F)(F)F)cc1[N+](=O)[O-]	75*	37	0.3	0.6
CC(=O)c1c(C)[nH]c(C(=O)OCc2nnc(-c3ccccc3)o2)c1C	38	37	0.6	0.6
CC(C)c1ccc2oc(=O)cc(CN3CCN(c4ccc(F)cc4)CC3)c2c1	31	26	0.7	0.7
SMILES	CYP2C19 inhib	CYP2C9 inh	CYP2C19 activ	CYP2C9 activ
CC(C)OP(=O)(OC(C)C)C1(O)C(=O)Nc2ccccc21 (stereo not given)	-4	-13	1	1.1
COc1ccccc1NC(=O)CCC(=O)O	14	56*	0.9	0.4
CC1CN(Cc2cc(=O)[nH]c(C3CC3)n2)CC(C)O1 (stereo not given)	12	-11	0.9	1.1
CCOC(=O)N1CCC(NC(=O)CN2C(=O)CSc3nc(C)cc(C)c32)CC1	61*	26	0.4	0.7
Cn1c(=O)c2c(nc(SCC(=O)N3CCc4ccccc43)n2Cc2ccccc2)n(C)c1=O	4	2	1	1
O=C(NC12CC3CC(CC(C3)C1)C2)c1cncc(O)c1	14	13	0.9	0.9
Cc1nn(-c2ccccc2)c2sc(-c3n[nH]c(=S)o3)cc12	-6	66*	1.1	0.3
c1ccc(Cn2nnc3c(N4CCCCCC4)ncnc32)cc1	36	71*	0.6	0.3
O=c1cc(O)nc(SCc2ccccc2)n1-c1ccccc1	4	-12	1	1.1
NC(=O)c1ccccc1NC(=O)/C=C/c1cccc(Cl)c1	13	-72	0.9	1.7
COc1ccc(OCCCC(=O)Nc2cccnc2)cc1	26	25	0.7	0.8
O=C(Nc1ccc(Cl)cc1)N1CCCC1	18	3	0.8	1
COCCNC(=O)C1CCCN(c2ncccn2)C1 (stereo not given)	12	2	0.9	1
COCc1cc(C)nc(OCC(=O)N/N=C/c2ccc(-c3cc([N+](=O)[O-])ccc3C)o2)c1C#N	11	2	0.9	1
CCOC(=O)c1[nH]c(CSc2nnc(-c3ccc(OC)cc3)o2)c(C(=O)OCC)c1C	73*	85*	0.3	0.2
O=C(c1c(Cl)nc2sccn12)N1CCN(c2cccc(Cl)c2)CC1	83*	69*	0.2	0.3
Cc1cccc(C(=O)NCCN2CCN(c3ccccc3)CC2)c1	11	12	0.9	0.9
O=[N+]([O-])c1ccc(N(c2ccccc2)c2ccccc2)cc1	26	51*	0.7	0.5
Cc1cccc(CSc2nc3sc(C)c(C)c3c(=O)n2Cc2ccco2)c1	42	84*	0.6	0.2
COC(=O)C(O)(CC(=O)c1ccc(OC)cc1)C(F)(F)F (stereo not given)	63*	4	0.4	1
O=S(=O)(Cc1ccccc1)c1cnc2ccccc2n1	89*	-149	0.1	2.5*
COc1ccc(NC2=Nc3ccccc3N3C2=Nc2c(c(C)nn2-c2ccc(C)cc2)C3c2cccnc2)cc1 (stereo not given)	25	56*	0.7	0.4
CC(=O)COc1ccc2c3c(c(=O)oc2c1C)CCCCC3	83*	15	0.2	0.9
CN1C(=O)c2ccccc2C(C(=O)NCCCN2CCCC2=O)C1c1c[nH]c2ccccc12 (stereo not given)	0	-19	1	1.2
CS(=O)c1ccccc1COC(=O)Nc1cccc(Cl)c1 (stereo not given)	40	-21	0.6	1.2
NS(=O)(=O)c1cccnc1Nc1c(Cl)cccc1Cl	60*	46	0.4	0.5
Cc1ccc(C(=O)Nc2nc(COc3ccccc3)cs2)s1	1	27	1	0.7
